CYP2C19 inh: inhibitors of human CYP2C19 | P33261 | CYP2C19 Supersomes, luciferin-H EGE luminescence, 30 min | inhibition, % at 5 µM | actives 21% (n = 96,000) | AID 778;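 active = CYP2C19 inhibition above a set limit at 5 µM in the primary screen, cut at about 50% in these data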
CYP2C9 inh: blocks human cytochrome P450 2C9; actives 20% (n = 96,000); AID 777; CYP2C9 Supersomes, luciferin-H conversion, luminescence; P11712; inhibition, % at 5 µM;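 active = blocking of liver enzyme CYP2C9 beyond about 50% at 5 µM, limit read from the data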
Target sequence (P11712 whole entry, looked up): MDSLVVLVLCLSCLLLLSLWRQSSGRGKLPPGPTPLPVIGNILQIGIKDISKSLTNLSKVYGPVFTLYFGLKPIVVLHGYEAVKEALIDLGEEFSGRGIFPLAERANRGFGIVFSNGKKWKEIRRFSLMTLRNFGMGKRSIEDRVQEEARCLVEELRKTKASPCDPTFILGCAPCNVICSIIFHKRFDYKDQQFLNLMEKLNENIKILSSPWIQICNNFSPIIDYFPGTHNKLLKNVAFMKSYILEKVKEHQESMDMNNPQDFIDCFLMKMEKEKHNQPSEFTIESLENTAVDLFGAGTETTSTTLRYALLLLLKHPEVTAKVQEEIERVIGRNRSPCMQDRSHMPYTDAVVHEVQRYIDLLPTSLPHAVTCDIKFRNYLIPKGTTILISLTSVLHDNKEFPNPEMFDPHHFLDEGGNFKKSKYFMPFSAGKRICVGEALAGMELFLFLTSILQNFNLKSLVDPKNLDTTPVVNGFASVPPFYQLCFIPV
CYP2C9 activ: increases human cytochrome P450 2C9 activity; AID 1024; activation factor at 5 µM; P11712; recombinant CYP2C9, luciferin-H conversion, luminescence; active compounds read high; factor 1 = untreated enzyme, 0 = blocked; actives 1.4% (n = 96,000);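 active = activation factor of 2 or more for CYP2C9 at a 5 µM dose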
PostGolgi ctrl: yeast control strain growth, post-Golgi counter-screen. actives 5% (n = 98,000). efflux-deficient yeast background strain, growth absorbance A615, 16 h. AID 738. inhibition, % at 10 µM
PostGolgi yeast: growth inhibition of a yeast mutant, post-Golgi transport screen | post-Golgi transport phenotypic cell assay | inhibition, % at 10 µM | actives 0.9% (n = 98,000);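 also: yeast cells grown in 1536-well plates; yeast grown about 18 h at 30C before absorbance read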
CYP2C19 act: increases human CYP2C19 enzyme activity. AID 1025. P33261. activation factor at 5 µM. 96,000 tested, under 10 active. recombinant CYP2C19, luciferin-H EGE luminescence; active compounds read high; 0 = fully inhibited enzyme, 1 = untreated enzyme;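 active = activation factor of at least 2 at 5 µM in the primary screen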
Each line names hits and unclear results; the compound was inactive in the other large screens. A selection: hits, their analogues and other compounds. The true share with any hit is near 32%. Rule as the data show it, unless noted: active = inhibition above about 30%; inactive = the rest.

FC(F)(F)c1ccc(Oc2ccc3c(C(F)(F)F)cc(C(F)(F)F)nc3n2)cc1	none
S=c1[nH]nc(CSc2nc3ccccc3s2)o1	none
CSc1cccc(NC(=O)c2cnccn2)c1	none
COc1ccc(CCN2C(=O)c3[nH]nc(-c4ccccc4O)c3C2c2cccc(Cl)c2)cc1 (centres undefined)	CYP2C9 inh 62
CN1CCC(OC(=O)COc2ccc(C(C)(C)C)cc2)CC1	none
CCCCNC(=O)CS(=O)Cc1nc(-c2cccc(C)c2)oc1C (centres undefined)	none
O=C(CC1CCCCC1)NC1CCCC1	none
c1ccc2c(CN3CCOCC3)c3ccccc3c(CN3CCOCC3)c2c1	none
CCCCn1c(-c2csc3ccccc23)n[nH]c1=S	CYP2C19 inh 97.0, CYP2C9 inh 88.8
CCOC(=O)C1Cc2c([nH]c3ccccc23)C(C)N1 (centres undefined)	CYP2C19 inh 82
NS(=O)(=O)c1ccc(CCNC(=O)[C@@H]2CCCN2S(=O)(=O)c2ccccc2F)cc1	CYP2C9 inh 60.7
CCOC(=O)C1C(=O)CC(C)(O)C(C(=O)OCC)C1c1cccc(OC(F)(F)C(F)F)c1 (centres undefined)	CYP2C19 inh 85.9, CYP2C9 inh 89.8
Cc1ccc(NC(=O)C2CCN(S(=O)(=O)c3c(C)n[nH]c3C)CC2)nc1	PostGolgi ctrl 35.4
Cc1n[nH]c(C)c1S(=O)(=O)N1CCCC(C(=O)N2CCN(c3ccc(Cl)cc3)CC2)C1 (centres undefined)	PostGolgi ctrl 44
CCn1c(=O)c(C(=O)CN2CCCc3ccccc32)c(N)n(Cc2ccccc2)c1=O	CYP2C19 inh 81.3, CYP2C9 inh 93.1
COCc1nnc(SCC(=O)Nc2cccc(Cl)c2C)n1-c1ccccc1	CYP2C19 inh 84
Cc1ccc(SCc2cc(=O)[nH]c(N3CCOCC3)n2)cc1	none
CCOC(=O)c1ccccc1NS(=O)(=O)c1ccc(S(=O)(=O)N2CCCC2)cc1	CYP2C19 inh 97.1, CYP2C9 inh 90.6
C=CCSc1nc2c(c(=O)[nH]c(=O)n2C)n1Cc1ccc(C)cc1	none (no result: CYP2C19 inh, CYP2C9 inh, CYP2C9 activ, CYP2C19 act)
CCc1nccn1S(=O)(=O)c1ccc2ccccc2c1	none
Cc1nc(Nc2ccc3c(c2)OCO3)c2oc3ccccc3c2n1	CYP2C19 inh 54.8, CYP2C9 inh 65.6
CCn1cc(C(=O)NC(=S)Nc2cccc(O)c2)cn1	CYP2C19 inh 65
Cc1cc(C(=O)NNC(=S)NC(=O)/C=C/c2ccccc2Cl)n[nH]1	none
O=c1c2ccccc2ncn1CCCSc1ccccc1	CYP2C19 inh 78
CN(C)c1ccc(/C=N/NC(=O)CN(c2cccc(Cl)c2)S(C)(=O)=O)cc1Br	CYP2C9 inh 51
Nc1nc(SCc2nc3scc(-c4ccccc4)c3c(=O)[nH]2)n[nH]1	CYP2C9 inh 50
CC(=O)c1cccc(NC(=O)Nc2cnn(Cc3ccc(Cl)cc3Cl)c2)c1	none
CCn1[nH]c(=O)c(=Nc2c(C)n(C)n(-c3ccccc3)c2=O)cc1-c1ccc(Cl)cc1	none
COc1ccccc1OCC(=O)NCC1CCCCC1	CYP2C19 inh 94.7
O=c1c2ccccc2ncn1CCCOc1ccccc1[N+](=O)[O-]	CYP2C19 inh 52
CN(C)CCCNC(=O)c1ccc(CN(c2ccccc2)S(C)(=O)=O)cc1	CYP2C9 inh 64
COc1ccc(C(=O)OCC(=O)Nc2ccc(OC(F)F)cc2)c(OC)c1	none
CCOC(=O)N1N=C(c2ccc(C)cc2)CC1(O)C(F)(F)F (centres undefined)	CYP2C19 inh 59
CCOc1ccc(CCNC(=O)c2cc3sccc3n2CC)cc1OCC	CYP2C19 inh 51
Nc1nnc(CC(=O)NCc2ccccc2)s1	none
O=C(CSCc1c(Cl)cccc1Cl)Nc1ccccc1C(=O)N1CCOCC1	CYP2C9 inh 92
Cc1ccc(C)c(S(=O)(=O)NCC(=O)Nc2sc3c(c2C(N)=O)CCC(C)C3)c1 (centres undefined)	none
C/C(=C\C(=O)c1ccc(Br)cc1)NCc1ccc2c(c1)OCO2	none
Cn1c2c(c(=O)n(C)c1=O)C(NS(=O)(=O)c1ccc(Cl)cc1)(C(F)(F)F)C(=O)N2 (centres undefined)	none
Cc1nc(-c2cccnc2)sc1C(N)=O	none
Cc1ccc(S(=O)(=O)Nc2ccc3nc(-c4cccn4C)[nH]c3c2)cc1	CYP2C19 inh 100, CYP2C9 inh 100
CC1(C)NC(=O)N(CCOCCSc2ccccc2)C1=O	CYP2C19 inh 85.9
COc1ccc(-c2nnc(N3CCC(C)CC3)c3ccccc23)cc1	none
CSc1nc(Oc2ccc(C)cc2)cc(C(F)(F)F)n1	none
Cc1cc(/C=N/NC(N)=O)c(C)c(CO)c1	none
N#Cc1cc(N)ccc1Sc1ccccc1	CYP2C9 activ 2
CCOC(=O)NC(NCC(O)c1ccccc1)(C(F)(F)F)C(F)(F)F (centres undefined)	CYP2C19 inh 65
Oc1oc(-c2ccccc2)nc1C=NCc1ccccc1	CYP2C19 inh 78, CYP2C9 inh 69
O=C1Nc2ccccc2C12OCC(COc1ccc(Cl)cc1)O2 (centres undefined)	CYP2C19 inh 84
O=C(C/C=N/OCc1ccc(F)cc1Cl)c1cnc(-c2ccccc2)s1	CYP2C19 inh 53.4
Cc1cc(C)nc(SC2=CS(=O)(=O)c3ccccc32)n1	none
Cc1ccc(C2C(C#N)=C(N)SC(N)=C2C#N)o1	none
CCCS(=O)(=O)N1CCN(S(=O)(=O)c2ccccc2)CC1	CYP2C19 inh 60.6, CYP2C9 inh 56.0
CC(C)(C)c1ccc(-c2nnc3sc(-c4ccccn4)nn23)cc1	PostGolgi ctrl 35
COc1ccc(C(=O)Nc2ccccc2N2CCN(C(=O)C(C)C)CC2)cc1Cl	none (no result: CYP2C19 inh, CYP2C9 inh, CYP2C9 activ, CYP2C19 act)
Cc1noc(C)c1CSc1nnc2cc(C)c3ccccc3n12	none (no result: PostGolgi ctrl, PostGolgi yeast)
CCc1nnc(NC(=O)C2CCC2)s1	none
CCn1c(CCC(=O)Nc2cc(F)ccc2C)nc2cc(S(=O)(=O)N(C)C)ccc21	CYP2C9 inh 79.5
CCOc1ccccc1N(C(=O)CNC(=O)c1ccco1)C(C(=O)NC(C)(C)C)c1ccncc1 (centres undefined)	none
CC(COc1cccc2ccccc12)CN1CCN(C)CC1 (centres undefined)	none
O=C1CC(c2ccco2)Cc2nc(Nc3nc(-c4ccccc4)c4ccccc4n3)ncc21 (centres undefined)	CYP2C19 inh 59, CYP2C9 inh 68
Cc1ccc(C2=N/C(=C\N3CCCCC3)C(=O)O2)cc1	CYP2C19 inh 84, CYP2C9 inh 66
O=C(CCN1C(=O)c2ccncc2C1=O)Nc1ccc(F)cc1	none
CCn1cc(C(=O)NCCCN2CC(C)CC(C)C2)c(=O)c2cc(S(=O)(=O)N(C)C)ccc21 (centres undefined)	none
Cn1c(CN2CCOCC2)nnc1SCC(=O)NC1CCCCC1	none (no result: CYP2C19 inh, CYP2C9 inh, CYP2C9 activ, CYP2C19 act)
CCOc1ccc2nc3c(cc2c1)CN(CCCO)C(=NCCOC)S3	CYP2C19 inh 67, CYP2C9 inh 83
CCCC(=O)Nc1ccc(NC(=O)Cc2ccccc2)cn1	none
